# In PubChem BioAssay (NCI):
# About 83,000 compounds went through this panel and 20% of them were active in at least one assay; those are over-represented in the sample as a whole.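 Single-concentration screen, 48 h exposure, 96-well plates. Endpoint: percent growth. Below 10 = active.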 A number with no mark means an inactive call. The source made the active and inactive calls.
# Key:
# Test in all cases: NCI-60 one-dose screen, 48 h (100 = growth as untreated, 0 = no growth, -100 = all killed)
# Details in all cases: 10 µM unless noted
# SR leukemia = tested on: SR leukemia
# RPMI-8226 leukemia = tested on: RPMI-8226 leukemia
# OVCAR-8 ovarian = tested on: OVCAR-8 ovarian
# OVCAR-5 ovarian = tested on: OVCAR-5 ovarian
# OVCAR-4 ovarian = tested on: OVCAR-4 ovarian
# SK-OV-3 ovarian = tested on: SK-OV-3 ovarian
# IGROV1 ovarian = tested on: IGROV1 ovarian
# OVCAR-3 ovarian = tested on: OVCAR-3 ovarian
# HS 578T breast = tested on: HS 578T breast
# NCI/ADR-RES ovarian = tested on: NCI/ADR-RES ovarian
# T-47D breast = tested on: T-47D breast
# BT-549 breast = tested on: BT-549 breast
# SW-620 colon = tested on: SW-620 colon
# MCF7 breast = tested on: MCF7 breast
# HCT-116 colon = tested on: HCT-116 colon
# HCC-2998 colon = tested on: HCC-2998 colon
# KM12 colon = tested on: KM12 colon
# MDA-MB-435 melanoma = tested on: MDA-MB-435 melanoma
SMILES,growth (SR leukemia),growth (RPMI-8226 leukemia),growth (OVCAR-8 ovarian),growth (OVCAR-5 ovarian),growth (OVCAR-4 ovarian),growth (SK-OV-3 ovarian),growth (IGROV1 ovarian),growth (OVCAR-3 ovarian),growth (HS 578T breast) [%],growth (NCI/ADR-RES ovarian),growth (T-47D breast),growth (BT-549 breast),growth (SW-620 colon),growth (MCF7 breast),growth (HCT-116 colon),growth (HCC-2998 colon),growth (KM12 colon),growth (MDA-MB-435 melanoma)
CCOC(=O)c1c2c(n3ccc(NC(=O)CCN(CC)CC)cc13)C(=O)c1ncccc1C2=O,-2.86% (active),51.2%,57.4%,90.5%,63.8%,36.2%,47.3%,74.7%,60.8,60.2%,55.9%,75.9%,49.3%,-8.59% (active),49.3%,83.1%,63.5%,–
Cc1nn(-c2nc3ccccc3[nH]2)c2c1C(c1ccc3c(c1)OCO3)CC(=O)N2 (configuration not stated),14%,-18.4% (active),36.9%,105%,65.1%,54.9%,21.3%,-24.3% (active),38.2,50.3%,45.6%,49.4%,10.8%,17.4%,6.24% (active),63.6%,1.53% (active),–
CCOC(=O)C(C#N)C1CCCCC1 (configuration not stated),84.3%,99.1%,103%,99.8%,118%,109%,101%,96.9%,122,98.5%,91.1%,90.1%,106%,123%,99.4%,102%,107%,–
Nc1ccc2c(c1)C(=O)NC2=O,40.7%,84.1%,106%,92.8%,82.8%,100%,113%,105%,93.5,95.2%,93.5%,117%,94.8%,96.5%,97.8%,95.2%,98.8%,–
O=c1cc(-c2ccccc2)[nH]c2ccccc12,22.8%,22.4%,35%,50.6%,64.5%,37.5%,-7.72% (active),-37.8% (active),25.9,-2.1% (active),47.9%,-12.2% (active),29.8%,15.6%,25.1%,18.5%,12.7%,–
COc1ccc2nc3cc(Cl)ccc3c(N3CCN(c4nccc(Nc5ccccc5)n4)CC3)c2c1,26.9%,45.2%,67.8%,99.5%,50.8%,96.2%,78.8%,50.7%,88.1,69.9%,23.3%,–,59.7%,24.3%,16.3%,87.6%,63.1%,62%
Cc1ccc(C2CC3c4ccccc4C2C2CCCCN32)cc1 (configuration not stated),106%,60.1%,109%,96.2%,82.6%,91.7%,–,67.7%,93.3,94.1%,83.6%,57.4%,106%,95.7%,95.1%,93.1%,–,97.8%
O=C1C[C@H](N2C(=O)c3ccccc3S2(=O)=O)C2CO[C@@H]1O2,10.3%,91.1%,93.7%,97.5%,84.3%,98.5%,103%,86.9%,102,98.3%,54.1%,–,56.1%,23.1%,42.7%,99.3%,102%,95.7%
COc1ccc(/C=C2\N=C3SC=C(N)N3C2=O)cc1,-21.3% (active),-28.8% (active),35.7%,59.9%,21.5%,45.6%,9.81% (active),24.2%,50.4,42.3%,9.75% (active),11.8%,21.9%,13.4%,–,–,46.9%,9.59% (active)
COc1ccc(-c2cnoc2-c2cc(OC)c3c(c2)OCCO3)cc1,3.75% (active),-8.88% (active),9.43% (active),31.9%,50.4%,11.7%,29.2%,-18.6% (active),45.7,3.01% (active),–,3.85% (active),19.5%,12.4%,-12.3% (active),8.32% (active),3.62% (active),-27.9% (active)
COc1ccc(C(=O)c2sc3nc4c(c(C(F)(F)F)c3c2N)CN(C(C)=O)CC4)cc1OC,79.4%,57.1%,80.9%,89.3%,85.8%,87.2%,98.2%,95.9%,81.6,84.7%,–,99.6%,100%,83.4%,89.3%,94.9%,97.6%,–
CC1=C(NCCN2CCCC2)C(=O)c2c(OCc3ccc(C(F)(F)F)cc3)cccc2C1=O,-15.7% (active),29.7%,77%,90.1%,84.7%,95.6%,89.1%,83.6%,87.6,87.5%,73.6%,–,83.5%,59.9%,33.9%,107%,85%,70.9%
COc1ccc(-n2cc(-c3ccccc3)c3c(SCC(=O)N/N=C/c4ccc([N+](=O)[O-])cc4)ncnc32)cc1,108%,108%,103%,99.2%,102%,109%,108%,105%,105,91.3%,98.7%,97.8%,103%,92.5%,–,97.7%,101%,109%
CCOC(=O)Cc1cnn(C)c1NC(=O)c1ccc(Cl)cc1NC(C)=O,104%,102%,99.8%,99.3%,110%,102%,105%,108%,97,106%,103%,93.2%,105%,106%,101%,107%,102%,–
COC(=O)C12C3C(=O)N(c4ccc(OC)cc4)C(=O)C3C(c3cn(-c4ccccc4)nc3C)N1[C@H](c1cn(-c3ccccc3)nc1C)[C@@H]1C(=O)N(c3ccc(OC)cc3)C(=O)[C@@H]12 (some centres not stated),91%,106%,99%,103%,108%,101%,107%,104%,106,97.4%,102%,113%,100%,102%,–,–,106%,102%
O=C(CN1CCOCC1)Nc1ccc(Cn2nnc3c2C(=O)c2nnn(Cc4ccc(NC(=O)CN5CCOCC5)cc4)c2C3=O)cc1,-21.3% (active),-18.9% (active),-58.3% (active),-21.9% (active),-93.4% (active),0.088% (active),-41.4% (active),-19% (active),11.6,103%,-26.5% (active),-95.6% (active),4.23% (active),-62% (active),-75.1% (active),-42% (active),6.44% (active),–
O=C1CC(c2nc3ccccc3s2)CN1C1CCCCC1 (configuration not stated),97.1%,98.4%,–,99.8%,94.1%,91.6%,95%,101%,98.9,89.4%,88.2%,97.1%,107%,89.1%,108%,95.2%,98%,107%
C/C(=C(/c1ccc(O)cc1)c1ccc(OCCN(C)C)cc1)c1ccccc1,63.7%,85.1%,–,87.6%,83.2%,90.2%,89.1%,90.2%,90,81.3%,42.6%,92.4%,101%,32.6%,68.4%,97.8%,81.1%,77.2%
